# Measured values as given in PubChem BioAssay (EPA / NIEHS).
# “And” between values parts separate entries of the source, which are not always exact repeats. Equal values may be shown once. A structure can be active in one record and inactive in another. The source made the active and inactive calls. The calls were made as follows: active = hit-call score of the fitted dose curve at least 0.9, where 1 is the maximum; inactive = score below 0.9.
# Read-out: Monocyte Chemoattractant Protein-1 (MCP1), CCL2 (gene 6347)
# Test: BSK_SAg_MCP1: BioMAP Diversity Plus: SAg Assay for Monocyte Chemoattractant Protein-1 (MCP1) Biomarker Activity (AID 2283090)
# Conditions: primary human HUVEC with PBMC; actives raise or lower the signal
# Protocol: BSK_SAg is a cell-based, multiplexed-readout assay that uses umbilical vein endothelium and peripheral blood mononuclear cells, a human vascular primary cell co-culture, with measurements taken at 24 hours after chemical dosing in a 96-well plate.BSK_SAg_MCP1 is an assay component measured in the BSK_SAg assay. It measures MCP-1 antibody related to regulation of gene expression using ELISA technology.Data from the assay component BSK_SAg_MCP1 was analyzed into 1 assay endpoint. This assay endpoint, BSK_SAg_MCP1, was analyzed with bidirectional fitting relative to DMSO as the negative control and baseline of activity. Using a type of binding reporter, gain or loss-of-signal activity can be used to understand changes in the signaling as they relate to the gene CCL2. Furthermore, this assay endpoint can be referred to as a primary readout, because this assay has produced multiple assay endpoints where this one serves a signaling function. To generalize the intended target to other relatable targets, this assay endpoint is annotated to the cytokine intended target family, where the subfamily is chemotactic factor.
# The levels of cell surface (or secreted, indicated by the prefix "s") biomarker endpoints were measured by ELISA. Overt cytotoxicity to cells in confluent adherent cultures (all systems other than the BT system) was assessed by measuring total protein levels using sulforhodamine B (SRB) staining in parallel cultures at the time of biomarker measurements, indicated as SRB endpoints. For proliferation assays for adherent cell types, individual cell types are cultured at sub-confluence and relative cell numbers quantified by SRB staining at time points optimized for each system (48 h: 3C and CASM3C systems; 72 h: BT and HDF3CGF systems; 96 h: SAg system). SRB was performed by staining cells with 0.1% SRB after fixation with 10% TCA and reading wells at 560 nm.Viability and proliferation of PBMC (T cells) was quantified by Alamar Blue reduction for the SAg and BT systems. For PBMC viability (referred to as PBMC Cytotoxicity within the assay endpoint names), cells were plated (75,000/well in a 96-well plate) and then chemical samples added for 1 h before addition of activators, SEB and TSST-1 (20 ng/mL final concentration each). Cells were incubated for 90 h. Then, Alamar Blue (20 uL/well) (Invitrogen, Cat DAL1100) was added for 6 h, and the plates were read with a fluorescence microplate reader at 546/580 nm (excitation/emission). For PBMC proliferation, cells were plated and activated as above but incubated for only 16 h prior to addition of Alamar Blue. Plates were read after 6 h.
Structure (SMILES),outcome,AC50
CC1=NN(c2ccccc2)C(=O)C1,inactive,–
O=C1NS(=O)(=O)c2ccccc21,inactive,–
O=C1c2ccc(O)c(O)c2C(=O)c2c(O)ccc(O)c21,inactive,–
CCCCC=O,inactive,–
OCCN1CN(CCO)CN(CCO)C1,–,20 µM (active)
C=CC(=C)CC/C=C(\C)CCC=C(C)C,–,0.042 µM (active)
CCCCCc1ccc(O)cc1,–,27.5 µM (active)
COc1cc(OC)nc(NC(=O)NS(=O)(=O)Nc2ccccc2C(=O)N(C)C)n1,inactive,–
O=C1OC2(c3ccccc31)c1cc(I)c(O)c(I)c1Oc1c2cc(I)c(O)c1I,–,10.2 µM (active)
O=C(CCCN1CCC(O)(c2ccc(Cl)cc2)CC1)c1ccc(F)cc1,inactive,–
O=C(O)C(F)(F)OC(F)(F)C(F)(F)OC(F)(F)C(F)(F)OC(F)(F)C(F)(F)C(F)(F)C(F)(F)F,–,48.8 µM (active) and 47.2 µM (active)
Oc1c(Cl)cc(Cl)cc1Sc1cc(Cl)cc(Cl)c1O,–,8.87 µM (active) and 5.21 µM (active)
O=C(NCc1ncc(C(F)(F)F)cc1Cl)c1c(Cl)cccc1Cl,inactive,–
Clc1ccc(Nc2nnc(Cc3ccncc3)c3ccccc23)cc1,inactive,–
CCC(C)c1ccccc1O (stereo not given),inactive,–
CCCCC(CC)C(=O)OCCOCCOCCOCCOC(=O)C(CC)CCCC (stereo not given),inactive,–
Cc1ccc(C(=O)c2ccccc2)cc1,inactive,–
CCCCCCCCCCCCCCCCCC[N+](C)(C)Cc1ccccc1,–,3.01 µM (active)
C=CC(=O)OCCC(F)(F)C(F)(F)C(F)(F)C(F)(F)C(F)(F)C(F)(F)C(F)(F)C(F)(F)F,inactive,–
COc1cccc(O)c1,inactive,–

Structure (SMILES),outcome,AC50
CCCCCCCCCCCCOS(=O)(=O)O,inactive,–
COCN(COC)c1nc(N(COC)COC)nc(N(COC)COC)n1,inactive,–
Cc1cccc2c1ccc1ccccc12,inactive,–
CCOC(=O)CN[C@@H](C(=O)N1CC[C@H]1C(=O)NCc1ccc(/C(N)=N/O)cc1)C1CCCCC1,inactive,–
O=C(NO)c1ccccc1,inactive,–
CCCCCCCCCCCC,inactive,–
OCC(CO)(CBr)CBr,inactive,–
CC[N+](CC)(CC)Cc1ccccc1,inactive,–
COC1=CC(=O)C[C@@H](C)[C@]12Oc1c(Cl)c(OC)cc(OC)c1C2=O,inactive,–
C=CC(C)(CCC=C(C)C)OC(C)=O (stereo not given),inactive,–
CN(CCO)S(=O)(=O)C(F)(F)C(F)(F)C(F)(F)C(F)(F)C(F)(F)C(F)(F)C(F)(F)C(F)(F)F,inactive,–
CCCCC(CC)C(=O)O (stereo not given),inactive,–
CN(C)CCOC(c1ccccc1)c1ccccc1,inactive,–
O=S(=O)(O)C(F)(F)C(F)(F)C(F)(F)C(F)(F)C(F)(F)C(F)(F)C(F)(F)C(F)(F)C(F)(F)C(F)(F)F,inactive,8.67 µM (active)
CN(C)c1ccc(C(=C2C=CC(=[N+](C)C)C=C2)c2ccccc2)cc1,–,0.026 µM (active)
CCCCc1oc2ccccc2c1C(=O)c1cc(I)c(OCCN(CC)CC)c(I)c1,–,20.5 µM (active)
CCCCCCCCCCCCCCC,inactive,–
O=C(CC(=O)C(F)(F)C(F)(F)C(F)(F)F)c1cccs1,–,37.4 µM (active) and 41.6 µM (active)
O=C(O)CCC(F)(F)C(F)(F)C(F)(F)C(F)(F)C(F)(F)C(F)(F)F,inactive,–
